Source: PubChem BioAssay
Vaccinia mCherry = inhibitors of vaccinia virus infection (mCherry reporter signal) | Vaccinia virus mCherry reporter infection, fluorescence | Potency, µM (highest dose often 36.5 µM), without a hit: at the top dose activity change, negative = inhibition, actives largely listed as inhibitors | 310,000 tested, 0.63% active | AID 720579; calls by dose curve; tested in A549 cells; also: nearly all actives have a fitted effect of over 35% in size
Pf growth 96h = P. falciparum growth inhibition at 96 hour, primary screen for plastid delayed-death inhibitors | P. falciparum luciferase reporter growth, 96 h | Potency, µM (series often up to 28.7 µM), inactives show top-dose activity change, negative = inhibition, actives largely listed as inhibitors | 320,000 tested, 6.9% active | AID 504834
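Luminescence readout: decreased luciferase signal marks inhibited growth of reporter-expressing P. falciparum in infected red cells (2% hematocrit, 0.05% parasitemia final), exposed to compound two generations (96 h, 37 C, 5% CO2).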
AMA1 RON2 block = AMA1-RON2 (P. falciparum) interaction inhibition; AlphaScreen AMA1-biotinylated RON2 peptide binding; Potency, µM (highest dose often 58.2 µM), inactives show at the highest dose activity change, negative = inhibition, actives largely listed as inhibitors; 360,000 tested, 0.2% active; AID 720542;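 also: 0% = vehicle wells and -100% = peptide control; nearly all actives have a fitted effect of over 45% in size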
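AMA1 (3D7) with his tag at 25 nM final met compounds first, then biotinylated RON2 peptide at 25 nM; detection used donor plus acceptor beads, 10 µg/mL apiece, read by AlphaScreen after 30 min at room temperature.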
VACV Venus inh = inhibitors of vaccinia virus (Venus reporter); 330,000 tested, 0.46% active; AID 720580; Potency, µM (top dose mostly 36.5 µM), for inactives: at the top dose activity change, negative = inhibition, hits mostly inhibitors; Vaccinia virus Venus reporter expression, fluorescence; calls by dose curve; tested in A549 cells; also: nearly all actives have a fitted effect of over 30% in size
Pf growth 48h = P. falciparum growth inhibition at 48 hours (one generation); Potency, µM (series often up to 28.7 µM), inactives show at the top dose activity change, negative = inhibition, actives largely listed as inhibitors; AID 504832; 310,000 tested, 5.9% active; P. falciparum luciferase growth in erythrocytes, 48 h
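Luciferase-expressing parasites in RBCs, 2% Hct / 0.1% parasitemia final; RPMI 1640 + 0.5% Albumax; 37 C, 5% CO2, one generation; luminescence read-out, lower signal = inhibition.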
* = called active by the depositor; i = inactive; u = inconclusive; x = not tested or not shown. An excerpt weighted towards active compounds, which were near 8.7% of everything screened. Unless noted, calls follow the shape of the dose curve; as a rule, active = well fitted curve in the direction sought with a large enough effect; inconclusive = small, poorly fitted or top-dose-only effect, or another doubt; inactive = no such curve, though single readings can be large; an effect the other way counts as inactive or inconclusive. Unless noted, % is scaled to controls: 0 for no effect and ±100 for the full control effect; potency is read from the fitted curve at half-maximal effect.

SMILES	Vaccinia mCherry	Pf growth 96h	AMA1 RON2 block	VACV Venus inh	Pf growth 48h
Cc1ccc(NCc2cccn2-c2nnc(N3CCC(C(=O)NCc4ccc(F)cc4)CC3)s2)cc1	u	x	x	-27%	x
CC(=O)N1CCCC1c1nc2ccccc2n1Cc1ccccc1Cl (stereo not drawn)	-5%	x	x	-8%	x
CNC(=S)NC1CC2CCCC(C1)N2Cc1ccco1 (stereo not drawn)	-7%	34%	-1%	-7%	12%
CCN(C(=O)c1cc2c(Cl)nc3ccccc3c2s1)c1cccc(Cl)c1	8%	x	x	1%	x
COc1ccc(NC(=O)C(C)n2nc(C)c3c(C)n(-c4ccccc4)nc3c2=O)cc1Cl (stereo not drawn)	-17%	x	x	-14%	x
CCc1cccc2c(C(=O)COC(=O)c3c(C)noc3C)c[nH]c12	-23%	57%	0%	-19%	25%
O=[N+]([O-])c1ccc(O)c(/C=N/n2cnc3ccccc32)c1	-8%	u	-4%	-10%	-19%
CCOc1ccc(CCNC(=O)CCCc2nnc3n(CCCOC)c(=O)c4sccc4n23)cc1	-15%	x	x	-9%	x
Cc1ccc(-c2nnc(Nc3ccc(C(=O)N(C)C)cc3)c3ccccc23)cc1S(=O)(=O)NC(C)(C)CO	-1%	u	1%	-4%	2.3µM*
COc1ccc(-n2ncc3c(=O)n(CC(=O)NC(C)C)cnc32)cc1	x	7.4µM*	7%	x	0%
Cc1cccc(NC(=O)c2ccc(-n3c(C)nnc3C)cc2)c1	-6%	x	x	12%	x
CCOC(=O)N1CCN(S(=O)(=O)c2ccc(C(=O)Nc3sc4c(c3C(N)=O)CC(C)(C)NC4(C)C)cc2)CC1	x	u	-28%	x	12µM*
COc1ccc(CNC(=O)CC2C(=O)NCCN2CC(C)(C)C)c(OC)c1 (stereo not drawn)	x	10µM*	-4%	x	-8%
Cc1cccc(CN2CCC(C(=O)Nc3ccc(Oc4cccnc4)cc3)CC2)c1	-6%	14%	-2%	-20%	13µM*
COc1ccc(Cl)cc1NC(=O)CN(C)C(=O)c1cn(-c2ccccc2)nc1-c1cccnc1	u	10µM*	-6%	u	u
CC1CCCN(Cc2nc3c(c(=O)n(C)c(=O)n3C)n2Cc2ccc(Cl)cc2Cl)C1 (stereo not drawn)	-8%	x	x	-10%	x
O=S(=O)(NCC(c1cccnc1)N1CCN(Cc2ccccc2)CC1)c1cc(F)ccc1F (stereo not drawn)	i	10µM*	-7%	-7%	u
CC1c2ccccc2CN1CC1=NCCN1 (stereo not drawn)	-14%	x	x	-5%	x
COc1cc2cc(C(c3nnnn3C(C)(C)C)N3CCc4ccccc4C3)c(=O)[nH]c2cc1OC (stereo not drawn)	0%	u	-9%	-11%	u
COc1ccc(C2c3ccc(O)cc3Oc3ncn4nc(-c5cccnc5)nc4c32)cc1OC (stereo not drawn)	u	4.1µM*	61%	u	5.2µM*
Cc1ccc(-c2c(C(=O)N/N=C/c3cccc(Cl)c3)nnn2-c2nonc2N)cc1	x	u	-2%	x	0.052µM*
Cc1cc(=O)[nH]c(N/N=C/c2ccccn2)n1	u	u	-42%	u	2.9µM*
ON=C1c2cc(OCCN3CCCCC3)ccc2-c2ccc(OCCN3CCCCC3)cc21	u	1.5µM*	-8%	8.9µM*	1.7µM*
Cc1ccc(C(=O)c2cc(C)sc2NC(=O)CN2CCN(C(=O)c3ccco3)CC2)cc1	11µM*	7%	-24%	u	1.3µM*
C=CCn1c(COc2ccccc2)nnc1SCc1ccc(C#N)cc1	-23%	0.93µM*	7%	-4%	-10%
CCN(CC)C(=O)Cn1cnc2c1c(=O)n(C)c(=O)n2C	x	x	-8%	x	9%
CC(C)(C)OC(=O)N1CCC(c2c(C(=O)NCC3CCN(C4CCCC4)C3)cnn2-c2ccccc2)CC1 (stereo not drawn)	x	8%	-18%	x	3.7µM*
CCc1ccc(NC(=O)CC2C(=O)N(c3ccc(Cl)cc3)C(=O)N2C2CCCC2)cc1 (stereo not drawn)	-21%	x	x	-21%	x
